Most compounds without a hit are left out; they make up all but 7.4% or so of the library.
CRE-bla Fsk: alters forskolin-stimulated CRE reporter signaling in CHO cells; CHO CRE-bla reporter (cAMP response element driving beta-lactamase), forskolin EC10, beta-lactamase ratio; Potency, µM (top dose mostly 38.2 µM), actives largely listed as activators; 71,000 tested, 2.5% active; AID 662; active = well fitted activation curve with a large enough effect in the signal ratio, with a control signal flat, not every such curve was filed as active; inconclusive = small, poorly fitted or top-dose-only effect, or effect the other way, or a change in a side signal; the % refers to the signal ratio
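Forskolin analogue NKH 477 at EC10 stimulated CRE-driven beta-lactamase in CHO cells alongside compound dilution series. Beta-lactamase was measured with CCF4, excitation 405 nm, emission ratio 460/530 nm.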
ERK AVP inh: blocks ERK signaling stimulated by vasopressin | HEK293-V1b, vasopressin-stimulated pERK AlphaScreen | Potency, µM (titrated, usually from 57.5 µM), usual class: inhibitors | 72,000 tested, 0.99% active; active = well fitted curve in the direction sought with a large enough effect; inconclusive = small, poorly fitted or top-dose-only effect, or another doubt; inactive = no such curve, though single readings can be large; an effect the other way counts as inactive or inconclusive; note: nearly all actives have a fitted effect of over 55% in size
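HEK293 cells stably expressing V1b receptor, preincubated 30 min at 37 °C with compound, then stimulated 5 min with 25 nM vasopressin. Phospho-ERK by AlphaScreen SureFire after 5 h RT; normalized to DMSO and vasopressin; AC50 by Hill fit.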
Tau fil binding: tau filament binding | 71,000 tested, 2% active | P10636 | Potency, µM (highest dose often 57.1 µM) | AID 596 | recombinant tau filaments, thioflavin S fluorescence, 15 h; filaments grown with octadecylsulfate alongside compound; active = well fitted curve in the direction sought with a large enough effect; inconclusive = small, poorly fitted or top-dose-only effect, or another doubt; inactive = no such curve, though single readings can be large; an effect the other way counts as inactive or inconclusive;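 note: actives lower thioflavin S fluorescence by blocking filaments or displacing dye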
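Read-out: ThS fluorescence, 450 nm excitation/510 nm emission; lower signal marks blocked filament formation or displaced dye. Tau at 1 uM with 30 uM ODS, 10 uM ThS, 5 mM DTT, 100 mM NaCl, 10 mM HEPES pH 7.4; 15 h, 37 C.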
TSHR agonist: TSH receptor (human) agonism. HEK293-CNG-TSHR cells (CNG channel as cAMP sensor), membrane potential dye, cAMP. 73,000 tested, 0.48% active. AID 926. P16473. Potency, µM (top dose mostly 57.1 µM), actives largely listed as activators; active = well fitted activation curve with a large enough effect in the main read-out, with a control signal flat, not every such curve was filed as active; inconclusive = small, poorly fitted or top-dose-only effect, or a change in a side signal; inactive = no such curve, though single readings can be large or run the other way; reference of the percent scale not stated here;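 note: the control signal comes from parental cells without the receptor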
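cAMP rise detected as CNG-channel membrane depolarization by fluorescent dye (emission 590 nm), 30 min after compound, following 60 min dye loading containing 100 uM RO 20-1724 at room temperature. Cells: TSHR/CNG HEK 293, with parental CNG HEK 293 as control.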
HEK293 cAMP cs: parental HEK293 cAMP activation (counter-screen). Potency, µM (highest dose often 57.1 µM), hits mostly activators. AID 938. parental HEK293 CNG cAMP sensor, membrane potential fluorescence. 73,000 tested, 2.5% active; active = well fitted curve in the direction sought with a large enough effect; inconclusive = small, poorly fitted or top-dose-only effect, or another doubt; inactive = no such curve, though single readings can be large; an effect the other way counts as inactive or inconclusive; note: nearly all actives have a fitted effect of over 55% in size
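Counterscreen for endogenous-receptor signalling: CNG-channel HEK 293 cells report cAMP rise by membrane depolarization. After 60 min dye equilibration with 100 uM RO 20-1724, compounds incubated 30 min before bottom-read fluorescence at 590 nm.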
Tau ThS bind: displaces Thioflavin S from human tau filaments; shares compounds with Tau fil binding; recombinant tau filaments, Thioflavin S fluorescence displacement; Potency, µM; 60 tested, 40% active
aSyn ThS bind: alpha-synuclein fibril binding by ThS displacement. Potency, µM. 60 tested, 40% active. AID 937. recombinant alpha-synuclein fibrils, ThS fluorescence displacement. shares compounds with Tau fil binding
Abeta ThS bind: compounds binding human beta amyloid fibrils, displacing Thioflavin S. 60 tested, 50% active. Potency, µM. shares compounds with Tau fil binding. Abeta1-42 fibrillization, thioflavin S fluorescence, overnight 37 C. AID 956
Target sequence (P05067 whole entry, looked up): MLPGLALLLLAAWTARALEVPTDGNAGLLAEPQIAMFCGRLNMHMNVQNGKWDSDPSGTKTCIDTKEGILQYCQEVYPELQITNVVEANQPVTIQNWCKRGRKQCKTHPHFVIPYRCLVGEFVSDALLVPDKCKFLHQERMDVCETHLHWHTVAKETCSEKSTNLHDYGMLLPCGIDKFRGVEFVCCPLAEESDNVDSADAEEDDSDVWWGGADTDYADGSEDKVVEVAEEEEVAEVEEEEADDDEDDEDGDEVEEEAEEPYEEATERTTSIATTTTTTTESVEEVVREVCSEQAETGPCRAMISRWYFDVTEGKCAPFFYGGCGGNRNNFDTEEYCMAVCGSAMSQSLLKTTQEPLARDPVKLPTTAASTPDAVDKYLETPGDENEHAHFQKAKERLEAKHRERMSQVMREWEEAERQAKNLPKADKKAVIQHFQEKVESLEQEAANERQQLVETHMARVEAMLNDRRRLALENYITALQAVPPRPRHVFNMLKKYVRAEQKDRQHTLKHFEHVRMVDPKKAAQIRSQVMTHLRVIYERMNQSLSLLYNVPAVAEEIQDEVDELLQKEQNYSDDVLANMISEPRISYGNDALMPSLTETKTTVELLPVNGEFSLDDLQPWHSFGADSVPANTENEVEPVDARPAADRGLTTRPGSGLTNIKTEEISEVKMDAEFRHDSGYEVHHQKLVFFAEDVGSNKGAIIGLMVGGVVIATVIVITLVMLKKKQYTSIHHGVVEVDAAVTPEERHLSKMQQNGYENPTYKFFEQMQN
Numbers stand for hits; . = inactive; ? = inconclusive; / = no result shown; ! = not confirmed by another sample; [ ] = another dose, or the depositor's remark. Unless noted, calls come from the whole dose curve.

SMILES	CRE-bla Fsk	ERK AVP inh	Tau fil binding	TSHR agonist	HEK293 cAMP cs	Tau ThS bind	aSyn ThS bind	Abeta ThS bind
CCCCCCOC(=O)C(C#N)c1nc2ccccc2nc1N1CCN(C)CC1 (configuration not stated)	?	.	1µM	?	.	2.8µM	1.8µM	0.79µM
N[C@@]1(C(=O)O)CCC[C@@H]1C(=O)O	.[7.6 µM]	.[11.5 µM]	.[11.4 µM]	.[11.4 µM]	.[11.4 µM]	/	/	/
O=C(O)CSc1nnc(-c2ccco2)o1	.	.	.	.	.	/	/	/
CNc1ccc([N+](=O)[O-])cc1	.	.	.	.	.	/	/	/
O=C(N/N=C1/C[C@@H](O)[C@@H](O)[C@@H]2[C@@H]3C(=O)N(c4cccc(Oc5ccccc5)c4)C(=O)[C@H]3CC[C@@H]12)OCc1ccccc1	/	.[11.5 µM]	/	.[11.4 µM]	.[11.4 µM]	/	/	/
COc1ccc(-c2coc3c(O)c(OC)ccc3c2=O)cc1	/	.	/	/	/	/	/	/
Cc1cc(C)cc(NC(=O)C2CCCN(c3nc(C)cc(C)n3)C2)c1 (configuration not stated)	.	.	.	.	.	/	/	/
COc1cccc(C(=O)Nc2c(F)c(F)c(F)c(F)c2F)c1	.	.	.	/	.	/	/	/
CC(C)c1cc(Nc2cccc(O)c2)cc(C(C)C)c1O	?	32µM	7.9µM	.	.	4.9µM	3.6µM	3.5µM
CC(=O)Nc1nc(-c2cccs2)cs1	.	?	.	.	.	/	/	/
C[N+](C)(C)[C@@H](C1=CCCC1=O)c1ccccc1	?	.[11.5 µM]	.[11.4 µM]	.[11.4 µM]	.[11.4 µM]	/	/	/
COc1cc(N[C@@H](C)CCCN)c2ncccc2c1	.	.	5µM	.	.	.	.	.
CC(C)C[C@@H](CC(=O)N[C@@H](CCCN)CC(=O)N[C@@H]1CCNC[C@H]1C(=O)N[C@H](CC(=O)N[C@@H](CCC(=O)O)CC(=O)O)Cc1c[nH]c2ccccc12)NC(=O)[C@@H]1CNCC[C@H]1N	?	/	.	.	.	/	/	/
CC1(C)CC[C@]2(C(=O)O)CC[C@]3(C)C(=CCC4[C@@]5(C)CC[C@H](O)C(C)(C)[C@@H]5CC[C@]43C)C2C1 (some centres not stated)	/	.	/	/	/	/	/	/
COc1cccc(/C=N/NC(=O)c2cc(-c3ccc(C)cc3)n[nH]2)c1O	/	/	/	.	.	/	/	/
CCn1c(SCC(=O)c2cc(OC)ccc2OC)nnc1-c1ccncc1	?	.	.	?	25µM	/	/	/
CCOCCCn1c(=N)c(C(=O)NCc2ccc3c(c2)OCO3)cc2c(=O)n3cccc(C)c3nc21	.	.	0.63µM	/	/	9.5µM	2.2µM	3µM
N=C1C=CC(=C(c2ccc(N)cc2)c2ccc(N)cc2)C=C1	.[7.6 µM]	13µM	1.3µM	?	.[11.4 µM]	1.6µM	2.3µM	0.51µM
Cn1c(=Nc2ccc(N3CCOCC3)cc2)ccc2ccccc21	.	.	2µM	.	.	?	.	.
O=c1c(-c2ccc(F)cc2)nc2cnc(Oc3ccccc3)nc2n1Cc1cccs1	?	.	.	/	.	/	/	/
CCC(C)COC(=O)c1ccc(C(=O)O)cc1 (configuration not stated)	.	.	.	.	.	.	.	.
FC(F)(F)c1cc(CO[C@@H]2CCCN[C@H]2c2ccccc2)cc(C(F)(F)F)c1	.	.	.	/	.	/	/	/
CCN1C(=O)[C@H]2[C@H]3[C@H](O)[C@H](O)C/C(=N/NC(=O)OCc4ccccc4)[C@H]3CC[C@@H]2C1=O	/	.[11.5 µM]	/	.[11.4 µM]	.[11.4 µM]	/	/	/
COc1ccc2c(c1)C(=NO)c1cc(OC)ccc1-2	.	.	4µM	.	.	?	?	4.1µM
COc1cccc2c1C(=O)c1c(O)c3c(c(O)c1C2=O)C[C@@](O)(C(=O)CO)C[C@H]3O[C@H]1C[C@@H](N)[C@H](O)[C@@H](C)O1.[W]	.[7.6 µM]	.[11.5 µM]	.[11.4 µM]	.[11.4 µM]	.[11.4 µM]	4.2µM	7.1µM	2.8µM
SMILES	CRE-bla Fsk	ERK AVP inh	Tau fil binding	TSHR agonist	HEK293 cAMP cs	Tau ThS bind	aSyn ThS bind	Abeta ThS bind
Cc1cccc(-c2noc(CCC(=O)Nc3ccccc3)n2)c1	.	?	.	.	.	/	/	/
O=C(O)[C@H]([C@H]1NCCS1)N1C(=O)c2ccccc2C1=O	.[7.6 µM]	.[11.5 µM]	.[11.4 µM]	.[11.4 µM]	.[11.4 µM]	/	/	/
NC(=O)N[C@H]1NC(=O)NC1=O	.	.	.	?	13µM	/	/	/
Nc1ccc(O)c(-c2nc3ccccc3s2)c1	.	.	3.2µM	.	.	?	?	9.2µM
C=CC(C1=CC(=O)C(OC)=CC1=O)c1ccccc1 (configuration not stated)	/	.	/	/	/	/	/	/
O=c1c(-c2ccc(F)cc2)nc2cnc(N3CCNCC3)nc2n1-c1ccccc1	?	?	.	.	.	/	/	/
CCOc1ccc2[nH]c(=O)c(C(c3nnnn3C3CCCCC3)N3CCN(CC)CC3)cc2c1 (configuration not stated)	.	.	.	.	.	/	/	/
N=c1c(C(=O)NCc2ccc3c(c2)OCO3)cc2c(=O)n3ccccc3nc2n1Cc1cccnc1	?	?	?	?	.	?	7.4µM	10µM
COc1cc2cc3c4cc(OC)c(OC)cc4cc[n+]3c(C)c2cc1OC	.	?	.	.	.	/	/	/
O=C(Nc1ccc(N2CCOCC2)cc1)Nc1ccc2nc(-c3ccco3)c(-c3ccco3)nc2c1	.	.	0.79µM	.	.	1.2µM	1.9µM	1.2µM
CCOc1ccc(CNc2ccc(N3CCCC3)cc2)cc1	.	?	5µM	.	.	.	?	4.3µM
COCCNc1nc(C)nc2c1nc(-c1ccccc1)n2CCCN1CCCCC1C (configuration not stated)	.	.	.	.	.	/	/	/
CCOc1ccc(C(C)=O)cc1N1C(=O)C2C3C=CC(C3)C2C1=O (configuration not stated)	?	.	.	.	.	.	.	.
Cc1ccc(Cn2cccc(NC(=O)c3ccco3)c2=O)cc1	.	.	.	?	16µM	/	/	/
CC[C@@]1(O)CC2CN(CCc3c([nH]c4ccccc34)[C@](C(=O)OC)(c3cc4c(cc3OC)N(C)C3[C@@](O)(C(=O)OC)C(OC(C)=O)[C@]5(CC)C=CCN6CC[C@@]43C65)C2)C1 (some centres not stated)	/	.	/	/	/	/	/	/
Oc1ccccc1C1Nc2cccc3cccc(c23)N1	.	.	3.2µM	.	.	3.3µM	8µM	3.8µM
O=c1cnc2cnc(N3CCOCC3)nc2n1Cc1ccc(F)cc1	?	?	.	?	2.5µM	/	/	/
Cc1ccc2nc(NC(=O)C3CCCN(S(=O)(=O)c4cccc5nonc45)C3)sc2c1 (configuration not stated)	.	.	?	.	.	.	?	.
c1cncc(-c2nccc(NCc3cccs3)n2)c1	2.5µM	32µM	.	.	.	/	/	/
Nc1nc2ccc(Oc3ccccc3)cc2s1	.	.	.	.	.	/	/	/
CN(C)c1ccc(N/C=C/C(=O)c2ccc(F)cc2)cc1	.	.	3.2µM	.	.	1.1µM	6.2µM	3.4µM

Screening results from PubChem BioAssay.
